# Bioassay records: PubChem, National Center for Advancing Translational Sciences (NCATS)
# Shown is part of a subset that was picked to be rich in hits.
# Pf Dd2 inh: qHTS Primary assay for Inhibitors of Plasmodium falciparum Dd2 growth in vitro; P. falciparum Dd2 growth, SYBR Green, 72 h; Potency, µM (highest dose often 28.9 µM), without a hit: top-dose activity, negative = inhibition, hits mostly inhibitors; AID 1347417, 2020; 120,000 compounds, 4.3% hits; active = well fitted inhibition curve with a large enough effect;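 note: plate controls were DMSO vehicle for no effect and reference drug for full effect; nearly all actives have a fitted effect of over 65% in size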
#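 Readout: SYBR Green fluorescence, 485 nm excitation, 535 nm emission, after ~16 h lysis at 37C. Before that, Dd2-infected red cells (2.5% hematocrit) grew 72 h with compound, 29 uM top final concentration.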
# Starred values were filed as active, the others as inactive; i = inactive; [ ] = dose if it differs, or a comment. Potency is the fitted concentration of half-maximal effect.
SMILES,Pf Dd2 inh
COc1ccc(-c2nc(-c3c(C)noc3C)cc3c2cc(-c2ccccc2)n3C)cn1,-26%[44.1 µM]
COc1ccc(C(=O)N2CCC(Oc3ccc(C(=O)N(C)C)cn3)CC2)cc1,49%
COc1ccc(C(=O)Nc2ncc(-c3ccc(OC)nc3)c3c2OCC3)cc1,-15%[44.1 µM]
Cc1ccc(NC(=O)c2cc(S(=O)(=O)N3CCCc4ccccc43)ccc2F)cc1F,-23%
CCCCCC(=O)Nc1nc2c(s1)C[C@@H]1[C@](C)(CO)[C@H](O)CC[C@@]1(C)[C@@H]2CC(=O)O,21%
O=C(c1cccc(Br)c1)N1CCN(c2cc(-c3cccs3)[nH]n2)CC1,i
Cc1ccc(CSc2nc3ccccc3c3nc(CCn4c(C)nc5ccccc54)nn23)cc1,3%
CC(=O)NC1(C)CN(Cc2ccc(-c3ccc(Oc4ccccc4)cc3)s2)C1,4µM*
O=C1Cc2c(-c3ccccc3OCc3ccccc3)n[nH]c2CN1Cc1ccccc1,10µM*
CC(C)c1noc(CC2CCN(C(=O)c3ccc(F)cc3)CC2)n1,17%
COc1ccccc1CNC[C@H]1O[C@@H]2C[C@@H](CC(=O)N3CCC(F)(F)C3)O[C@@H]2[C@@H]1O,14%[44.1 µM]
CCOC(=O)N1CCc2c(sc(NCc3cccs3)c2C(=O)Nc2ccc(OC)cc2OC)C1,-6%
CCCCNC(=O)CSC1=Nc2ccccc2C2=NC(CCC(=O)NCc3ccccc3OC)C(=O)N12 (centres undefined),-15%
CC(C)CCNC(=O)C1c2ccccc2C(=O)N(Cc2ccccc2)C12CCCC2 (centres undefined),-16%
Cc1cn2nc(C(=O)N3CCC(NC(=O)c4ccc(F)c(F)c4)CC3)cc2c(=O)[nH]1,-16%
CN1Cc2cccn2CC1CNC(=O)c1cccn1C (centres undefined),-51%
Cc1ccc2nc(CO[C@H]3CN(Cc4ncc[nH]4)C[C@H]3F)[nH]c2c1,1%[44.1 µM]
C=CCn1cc2c3c(cccc31)[C@H](CC(C)C)N[C@H](C(=O)NCCN1CCOCC1)C2,i
COc1ccc(C(=O)NC(C(=O)NC(C)C(C)C)C2CCN(C(=O)c3ccc(C)cc3)CC2)cc1 (centres undefined),2.5µM*
O=C(CN1C(=O)C(c2ccccc2)=NC12CCCC2)NCc1ccc(F)cc1,i
CC1CCN(c2ccc(CNC(=O)CC3=C4CCCCC4N(C)C3=O)cc2)CC1 (centres undefined),10µM*
C#CCNC(=O)C[C@@H]1c2nc(NC(=O)c3c(F)cccc3F)sc2C[C@@H]2[C@](C)(CO)[C@H](O)CC[C@]21C,i
CNc1ncc(C(=O)N2CCN(c3nccc(N)n3)CC(O)C2)cn1 (centres undefined),-2%
COc1ccc(-c2cc(C(=O)NCC(C)C)c3c(C4CCCN4)nn(C)c3n2)cc1 (centres undefined),4µM*
CCCCc1nc2cc(C(=O)N3CC(Oc4ccccc4OC)C3)ccc2o1,-16%
SMILES,Pf Dd2 inh
COc1ccc2[nH]c3c(c2c1)CCNC31CCN(C(=O)c2cnn(C)c2)CC1,10%
CCCCNC(=O)CN1C(=O)CSc2ccc(S(=O)(=O)N3CCC(C)CC3)cc21,0%
Cn1nc(C2CCCN2)c2c(C(=O)NCC(F)(F)F)cc(C3CC3)nc21 (centres undefined),-14%
COc1ccc2sc(N(Cc3cccnc3)C(=O)CCc3ccccc3)nc2c1,-7%
O=C1COCC2(CN1)CN(Cc1ccc3c(c1)CCO3)C2,i
CCOC(=O)c1c(C)[nH]c(C)c1S(=O)(=O)NCC(=O)Nc1cc(Cl)ccc1OC,0%
O=C(NCc1ccc(F)cc1)N1CCCC(Cc2noc(-c3ccccn3)n2)C1 (centres undefined),i
O=C(NC1CCCC1)c1cccc2c1CCN2S(=O)(=O)c1ccccc1F,i
O=C(CC[C@@H]1CNC(=O)[C@@H]2C[C@H](NCc3ccc(CO)o3)CN12)NCc1ccc(F)cc1,21%
Cn1cc(CN2C[C@H](C(=O)Nc3ccn(C)n3)C[C@@H]2c2cccc(C(F)(F)F)c2)cn1,i
Cc1cccnc1CN(C)c1cc(C2CC(O)C2)ncn1 (centres undefined),13%
Cc1cccc(C2N3CC4(C(C)C)CN2CC(C(C)C)(C3)C4=O)c1 (centres undefined),-19%
CC(C)C(=O)N1C[C@@H](Oc2ccccc2)C[C@@H]1C(=O)N1CCOCC1,-26%
COCC1CN(C(C)=O)CC12CCN(C(=O)c1ccc(F)cc1F)CC2 (centres undefined),26%
CC1(c2ccccc2)CCCN(c2cncc(C(=O)N3CCOCC3)n2)C1 (centres undefined),11µM*
CN1CCN(c2cc(=O)c3ccnc(-c4cccc(F)c4)c3o2)CC1,i
Cc1ccc(-c2cc(-c3ccc(=O)[nH]c3)c3cncn3c2)cn1,47%[44.1 µM]
COc1ccc(Cn2c(=O)c3ccccc3n3c(-c4cccc(OC)c4OC)nnc23)cc1,i
COCc1ccc2c(c1)c(OC(C)(C)C(=O)NCCN1CCOCC1)nn2Cc1ccccc1,i
COc1ccc(Cl)cc1-c1ccc2c(c1)C(=O)N1CC[C@H](NC(=O)c3cccs3)[C@H]1C(=O)N2,7.9µM*
CCOC(=O)c1cnc2ccc(C)cc2c1NCCc1ccc(OC)c(OC)c1,8.9µM*
Clc1ccc(CNC2(Cc3cc(COc4ccccc4)on3)COC2)cc1,-30%[44.1 µM]
CCCCn1c(NCc2cc(Cl)ccc2O)nc2ccccc21,3.2µM*
CC(C)(C)CC(=O)N1CCN(c2nc(-c3ccccc3)nc3c2CCC3)CC1,-10%
COC(=O)c1ccc2nc(C[C@@H]3C[C@@H](C(C)C)[C@H](CNCc4ccccc4O)C=C3C)[nH]c2c1,-12%
SMILES,Pf Dd2 inh
Cn1cccc1CN1CCC2(CC1)COc1ccccc1[S+](=O)([O-])N2,-4%
C=CCC1(C(=O)O)CCCN(Cc2cc3c(cc2OC)OCO3)C1 (centres undefined),-12%
Cc1cc(C)c2c(=O)cc(C(=O)Nc3sc4c(c3C(=O)NCc3ccco3)CCCC4)oc2c1,-3%
O=C1NC(=NC2CCCC2)C2(CCN(CC3CC3)C2)N1c1cccnc1 (centres undefined),-12%
Cc1ccc(-c2nnc([C@H]3CCN(Cc4ccc(CO)o4)C3)o2)cc1,i
CCOC(=O)c1ccc(N2CC3=C(C2=O)C(c2ccc(OC)cc2)NC(=O)N3C)cc1 (centres undefined),44%
COc1ccc(C2(C(=O)N3CCc4ccccc4C3)CCOCC2)cc1,-8%
Cc1ncc(CO)c2c1Oc1nc(-c3ccccc3Cl)nc(SCc3ccccc3F)c1C2,4.5µM*
CCOc1ccccc1NC(=O)c1cc(S(=O)(=O)NC2CCCC2)ccc1F,i
Cc1cc(N)n(CC(=O)N2CCC(O)(CN3CCOCC3)C(C)(C)C2)n1 (centres undefined),-10%
O=C(c1ccc2c(c1)N(Cc1c(F)cccc1Cl)C(=O)c1ccccc1S2)N1CCC2(CC1)OCCO2,10µM*
COc1cccc(-n2c(SCc3cccc(C)c3)nc3c([nH]c4ccccc43)c2=O)c1,10µM*
CCC(=O)N(CCC(c1ccccc1)c1ccc2c(c1)OCO2)Cc1ccc(OC(C)C)cc1 (centres undefined),-29%
COc1ccc(-c2nn(-c3ccccc3)cc2CN2CCC(C#N)CC2)c(F)c1,11µM*
